The campaign covered roughly 5,500 compounds. About 2,000 (36%) were called active. Another 18% or so got no clear call; they are omitted. Cut-off read from the data, not from the text of the source: active = normalized growth mostly below about 0.91 (no sharp cut-off); inconclusive = no clear call, values can overlap the other calls; inactive = mostly above about 0.92. This is one part of the list.
Assay: chemical genetic growth profiling, strain panel (AID 1159580);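 note: tested at 20 µM; growth read once vehicle control cultures reached saturation at 30 °C; 1 = growth at the plate median or of vehicle wells; lower values mean less growth of the strain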
Conditions: growth OD

Measured: normalized growth

CCC(=O)c1c(C)c(C)c(C)c(C)c1C
inactive: S. cerevisiae deletion strains, locus YAL013W, strain DEP1, active compounds read low 0.985 | S. cerevisiae deletion strains, locus YBR229C, strain ROT2, active compounds read low 0.992 | S. cerevisiae deletion strains, locus YCL061C, strain MRC1, active compounds read low 0.988 | S. cerevisiae deletion strains, locus YDL101C, strain DUN1, active compounds read low 0.99 | S. cerevisiae deletion strains, locus YDL134C, strain PPH21, active compounds read low 0.984 | S. cerevisiae deletion strains, locus YDR150W, strain NUM1, active compounds read low 1.01 | S. cerevisiae deletion strains, locus YEL061C, strain CIN8, active compounds read low 0.975 | S. cerevisiae deletion strains, locus YGR078C, strain PAC10, active compounds read low 1 | S. cerevisiae deletion strains, locus YHR030C, strain SLT2, active compounds read low 0.95 | S. cerevisiae deletion strains, locus YHR087W, strain rtc3, active compounds read low 0.959 | S. cerevisiae deletion strains, locus YJL187C, strain SWE1, active compounds read low 0.995 | S. cerevisiae deletion strains, locus YJR043C, strain POL32, active compounds read low 0.983 | S. cerevisiae deletion strains, locus YJR075W, strain HOC1, active compounds read low 0.948 | S. cerevisiae deletion strains, locus YKL190W, strain CNB1, active compounds read low 0.983 | S. cerevisiae deletion strains, locus YLR039C, strain RIC1, active compounds read low 1.1 | S. cerevisiae deletion strains, locus YLR058C, strain SHM2 (second series), active compounds read low 0.967 | S. cerevisiae deletion strains, locus YLR085C, strain ARP6, active compounds read low 1.01 | S. cerevisiae deletion strains, locus YLR262C, strain YPT6, active compounds read low 1.06 | S. cerevisiae deletion strains, locus YML094W, strain GIM5, active compounds read low 0.977 | S. cerevisiae deletion strains, locus YMR219W, strain ESC1, active compounds read low 0.986 | S. cerevisiae deletion strains, locus YMR263W, strain SAP30, active compounds read low 0.977 | S. cerevisiae deletion strains, locus YNL153C, strain GIM3, active compounds read low 0.982 | S. cerevisiae deletion strains, locus YNL298W, strain CLA4 (second series), active compounds read low 0.966 | S. cerevisiae deletion strains, locus YNL322C, strain KRE1, active compounds read low 0.997 | S. cerevisiae deletion strains, locus YNR030W, strain Alg12, active compounds read low 0.954 | S. cerevisiae deletion strains, locus YOL006C, strain TOP1, active compounds read low 1.01 | S. cerevisiae deletion strains, locus YPL055C, strain LGE1, active compounds read low 0.971 | S. cerevisiae deletion strains, locus YPL241C, strain CIN2, active compounds read low 0.986 | S. cerevisiae deletion strains, locus YPR135W, strain CTF4, active compounds read low 0.976 | S. cerevisiae strains, strain wild type, active compounds read low 0.988

— PubChem BioAssay AID1159580 (chemical genetic matrix, 2015)
